# Source: PubChem BioAssay AID504834 (National Center for Advancing Translational Sciences (NCATS), 2011)
# The whole screen tested about 320,000 compounds, of which about 22,000 (6.9%) were called active. Inconclusive results (about 27%) are left out. The call rests on the fitted dose curve; in most records, active means well fitted inhibition curve with a large enough effect; inconclusive means small, poorly fitted or top-dose-only effect, or another doubt; inactive means no such curve, though single readings can be large or run the other way. What follows is part of a selection rich in actives, with near analogues and random picks from the rest. Where a call stands in place of a potency, no number is given.
# Test: Primary qHTS for delayed death inhibitors of the malarial parasite plastid, 96 hour incubation
# Settings: P. falciparum luciferase reporter growth; series mostly up to 28.7 µM
# Procedure, shortened: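 Two-generation exposure (96 h) targets delayed-death phenotype. Reporter parasites carrying integrated firefly luciferase, in red cells at 2% hematocrit and 0.05% parasitemia final, kept at 37 C, 5% CO2; luminescence loss indicates inhibition.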
# Potency means the concentration at half of the fitted maximal effect.
row,Compound,Potency
1,O=C1CC2(CC(c3ccc(Cl)cc3)=NO2)C(=O)N1c1ccccc1 (stereo not given),inactive
2,Fc1ccc(-c2ccc(NCCN3CCOCC3)nn2)cc1,inactive
3,COc1cc(NC(=O)C2=CC(c3ccco3)=NS(=O)(=O)N2C)cc(OC)c1OC,inactive
4,O=C(Nc1c(Cl)cccc1Cl)C1CCC1,10.4 µM (active)
5,NC(=O)N1CCCC1C(=O)Nc1ccc(Cl)c(Cl)c1 (stereo not given),inactive
6,COCCOCCn1cnc2ccccc21,inactive
7,Cc1cccc(Cn2c(N3CCN(c4ccccc4)CC3)nc3c2c(=O)n(C)c(=O)n3C)c1,inactive
8,CCOc1ccc(NC(=O)COC(=O)C2CCC(=O)N2)c([N+](=O)[O-])c1 (stereo not given),inactive
9,O=C(NCCCN1CCCC1=O)c1cccc(S(=O)(=O)NCc2ccccc2)c1,inactive
10,CCOC(=O)CSc1nc2c(c(=O)n(C)c(=O)n2C)n1Cc1ccccc1F,inactive
11,COc1ccc(C)cc1S(=O)(=O)N(CC(=O)Nc1cccc([N+](=O)[O-])c1)c1ccc(C)cc1,11.7 µM (active)
12,CCn1ccnc1CN(C)C(=O)c1ccc2nc(Cc3ccc(OC)cc3)oc2c1,inactive
13,Cc1c(C(=O)Nc2cccc(Cl)c2)cn2c(nc3ccccc32)c1C#N,2.94 µM (active)
14,CCOc1ccc(C(CC(=O)O)NC(=O)C23CC4CC(CC(C4)C2)C3)cc1OC (stereo not given),inactive
15,Cc1ccc(S(=O)(=O)N2CCC(C(=O)OCC(=O)N(C)c3ccccc3)CC2)cc1C,inactive
16,CC(C)OCCCNC(=O)c1cc(Sc2ccc(F)cc2)nc2ccccc12,3.29 µM (active)
17,COc1ccc(OC)c(NC(=S)N2CCc3ccccc3C2)c1,4.15 µM (active)
18,COCCCN(C(=O)CSCc1ccc(C)cc1)c1c(N)n(Cc2ccccc2)c(=O)[nH]c1=O,inactive
19,CCOC(=O)C(C)Sc1nc2ccccc2c(=O)n1CC1CCCCC1 (stereo not given),11.7 µM (active)
20,O=C(Nc1ccn(Cc2ccc(F)cc2)n1)c1ccncc1,9.28 µM (active)
21,CCc1cccc(C)c1NC(=O)COC(=O)CC1CCCC1,inactive
22,O=C(NCCc1c[nH]c2ccccc12)c1cc2ccccc2oc1=O,inactive

row,Compound,Potency
1,COCCN(C(=O)CCC(=O)Nc1ccccn1)C(C(=O)NCCC(C)C)c1ccc(OC)cc1 (stereo not given),0.522 µM (active)
2,O=S(=O)(c1cccs1)N1CCN(Cc2ccccc2)CC1,inactive
3,COc1cc(/C=N/Nc2nc3ccccc3s2)ccc1O,inactive
4,COc1ccc(-c2nnc(SCC(=O)c3cccs3)o2)c(OC)c1,inactive
5,COc1ccc(C2CC(c3ccccc3)=NN2C(=O)c2ccc(Cl)c([N+](=O)[O-])c2)cc1 (stereo not given),inactive
6,CC(C(=O)N(C)CC(=O)Nc1ccccc1C(F)(F)F)N1C(=O)c2ccccc2C1=O (stereo not given),inactive
7,CCOc1ccccc1N1CCN(C(=O)c2ccc3[nH]c(C)c(C)c3c2)CC1,inactive
8,CCN1CCN(c2ccc(NC(=O)c3cnccn3)cc2)CC1,inactive
9,O=C(/C=C/c1ccc2c(c1)OCCO2)c1ccc(O)cc1,inactive
10,COc1ccc(NCCc2ccccn2)cc1,inactive
11,CC(C)[C@@H]1COC(c2cccc(C3=N[C@H](C(C)C)CO3)c2)=N1,inactive
12,COCCNc1nnc(SCC(=O)NNC(=O)c2ccco2)s1,inactive
13,CCn1c(SCC(=O)Nc2ccc3c(c2)OCCO3)nnc1C(C)C,inactive
14,CCc1cccc(NC(=O)COC(=O)C2CCN(c3ccc(C(F)(F)F)cn3)CC2)c1,inactive
15,O=C(NCc1cccc(Cl)c1)C1=CC=CN2CCS(=O)(=O)N=C12,inactive
16,COc1ccc(CNC(=O)CN2C(=O)NC3(CCCc4sccc43)C2=O)cc1 (stereo not given),inactive
17,CC(C)N(C(=O)c1ccc(-c2ccccc2F)cc1)C(C)C,4.65 µM (active)
18,CCC(C)C(=O)Nc1ccccc1N1CCN(c2ccc(F)cc2)CC1 (stereo not given),inactive
19,CCC1(C)Cc2c(sc3[nH]c(=S)n(Cc4ccccc4)c(=O)c23)CO1 (stereo not given),inactive
20,CCOC(=O)C(Cc1ccccc1)NC(=O)CCC(=O)c1ccc(OC)cc1 (stereo not given),inactive
21,CC(C)c1nnc(NC(=O)C2CC(=O)N(CCc3ccc(F)cc3)C2)s1 (stereo not given),inactive
22,Cc1ccccc1NC(=O)C1CCN(C(=O)NC2CCCCC2)CC1,inactive

row,Compound,Potency
1,CC1=NN(C(=O)CCCc2ccccc2)C(O)(C(F)(F)F)C1 (stereo not given),inactive
2,COc1ccc2cc(C(=O)NCC3CCCO3)[nH]c2c1 (stereo not given),inactive
3,O=c1c2cc(Br)ccc2nc(-c2cccc(Cl)c2)n1O,inactive
4,CC(Oc1ccccc1)C(=O)Nc1oc(-c2ccco2)c(-c2ccco2)c1C#N (stereo not given),inactive
5,CCOC(=O)c1c(NC(=O)CSc2nnc(CNc3ccc(C)cc3C)o2)sc(C)c1C,8.28 µM (active)
6,CC1=C(C(=O)Nc2ccccc2)SCCO1,inactive
7,Cc1cc(-n2cnc(-c3cn(C)nc3C)n2)no1,inactive
8,Cc1ccc(N2CCN(c3ccc([N+](=O)[O-])cn3)CC2)c(C)c1,inactive
9,O=C(COC(=O)c1cccc(Cl)c1)NC1CCCCCCC1,inactive
10,COc1cccc(/C=C2/SC(=S)N(CC(=O)NC3C=CS(=O)(=O)C3)C2=O)c1 (stereo not given),inactive
11,COc1ccc(CN2C(=O)CN=C2Nc2ccc(C)cc2C)cc1,inactive
12,Cc1cc([N+](=O)[O-])ccc1NC(=O)C1CCCO1 (stereo not given),inactive
13,O=C(O)Cc1sc(-c2ccc(C(=O)O)cc2)nc1-c1ccccc1,inactive
14,C=CCn1c(=NC(=O)c2ccc(S(=O)(=O)N3CCCC3)cc2)sc2cc(NC(C)=O)ccc21,0.928 µM (active)
15,CCCCCn1c(SCCC(C)C)nc2c1c(=O)[nH]c(=O)n2C,13.1 µM (active)
16,C=CCn1c(SCCOc2ccc(OC)cc2)nnc1C(NC(=O)c1ccc(OC)cc1)C(C)C (stereo not given),10.4 µM (active)
17,CC(C)c1ccc(/C=C2\NC(=O)NC2=O)cc1,inactive
18,NC(=O)C1(C(N)=O)OC1c1ccc(Cl)cc1Cl (stereo not given),inactive
19,CC(=C/c1ccccc1)/C=N/NC(=O)c1cc(C)oc1C,9.28 µM (active)
20,Cc1nn(CC(=O)N/N=C/c2ccc(F)cc2)c(C)c1[N+](=O)[O-],inactive
21,COc1ccc(CC(=O)OC(C)C(=O)Nc2ccc(S(N)(=O)=O)cc2)cc1 (stereo not given),inactive
22,COc1cccc2c(N/N=C/c3ccco3)cc(C)nc12,inactive

row,Compound,Potency
1,CCOc1cc(N2CCOCC2)c(OCC)cc1NC(=O)COc1cccc(Cl)c1,inactive
2,COc1ccc(CCNC(=O)C2CCN(c3nn4c(=O)cc(C)nc4s3)CC2)cc1OC,inactive
3,COc1ccccc1N1CCN(C(=O)c2ccc(S(=O)(=O)N3CCCCC3)cc2)CC1,inactive
4,O=C(NCCc1csc(-c2ccccc2)n1)c1ccccc1F,inactive
5,CCN(CC)Cc1c(C(=O)N/N=C/c2cccc(OCc3ccc(F)cc3)c2)nnn1-c1nonc1N,inactive
6,O=C1COc2ccc(NC(=O)N3CCN(c4ccc(F)cc4)CC3)cc2N1,inactive
7,C=CCn1c(Oc2ccc(C(=O)OC)cc2)nc2c1c(=O)n(C)c(=O)n2C,5.86 µM (active)
8,O=C(CCc1nc2ccccc2c(=O)[nH]1)OCC(=O)c1cccc(Cl)c1,inactive
9,O=C(c1ccc(Cn2cc([N+](=O)[O-])cn2)o1)N1CCCC1,inactive
10,CCOC(=O)Cc1csc(NC(=O)CSc2nc(C)cc(=O)[nH]2)n1,inactive
11,Cn1nc(-c2ccccc2)c(-c2nc(-c3ccc(Cl)cc3)no2)c1Cl,inactive
12,O=C(CC1SC(N2CCCC2)=NC1=O)Nc1ccc(C(=O)NCCc2ccc(F)cc2)cc1 (stereo not given),10.4 µM (active)
13,COC(=O)c1cccc(NS(C)(=O)=O)c1,inactive
14,CC(=O)c1nnn(-c2ccc(Cl)cc2C#N)c1C,inactive
15,NC(=O)CCN1CCN(S(=O)(=O)/C=C/c2ccccc2)CC1,inactive
16,CCN1C(=O)[C@H]2[C@@H](c3ccc(-c4ccc(F)cc4)cc3)N[C@@](Cc3ccccc3)(C(=O)OC)[C@H]2C1=O,5.86 µM (active)
17,Cc1nc(-c2ccc([N+](=O)[O-])cc2)c(-c2ccccc2)o1,inactive
18,CC(C)CCN1CCN(Cc2ccc(C(F)(F)F)cc2)CC1CCO (stereo not given),inactive
19,CCC(C(=O)NC1CCCC1)N(C(=O)Cn1nnc(-c2ccc(C)o2)n1)c1ccc(OC)c(OC)c1 (stereo not given),inactive
